Experimental findings from PubChem BioAssay (NCI) are described below.

The structures appear in SMILES notation. Compounds without any hit were thinned out: in the full panel of roughly 79,000, 15% have a hit. Activity calls are given as the source filed them. No stated cut-off is given here; in the data, active means growth inhibition above about 70%; inactive means the rest.

The nature of assay [1]: NCI Yeast Anticancer Drug Screen. Data for the rad50 strain (AID 155).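 Further: 0% = growth of vehicle-only cultures of the same strain.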 The note with it: S. cerevisiae rad50 strain growth inhibition, stronger effect = higher value. In outline:
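Yeast carrying a defined DNA repair defect were exposed to test compounds, and growth was compared with vehicle-treated controls to give percent inhibition.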

A short description of assay [2]: NCI Yeast Anticancer Drug Screen. Data for the mec2-1 strain (AID 157). The note with it: S. cerevisiae mec2-1 strain, stronger effect = higher value. In outline:
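mec2-1 yeast strain, carrying an alteration in DNA damage repair or cell cycle control, was exposed to compounds; growth inhibition was measured relative to vehicle-treated controls.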

Assay [3] is described as follows: NCI Yeast Anticancer Drug Screen. Data for the sgs1 mgt1 strain (AID 161).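 Further: 0% = growth of cultures given vehicle only.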 The note with it: S. cerevisiae sgs1 mgt1 strain, stronger effect = higher value. Summed up: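 This yeast growth screen uses a strain with defined DNA-repair lesions; compound-treated growth is compared with vehicle-treated growth.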
The nature of assay [4]: NCI Yeast Anticancer Drug Screen. Data for the cln2 rad14 strain (AID 165).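 Further: 0% = growth equal to vehicle treated cultures.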 Conditions: S. cerevisiae cln2 rad14 strain, stronger effect = higher value. In outline:
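Yeast carrying cln2 and rad14 alterations (cell cycle control and DNA damage repair) were exposed to compounds. Growth inhibition was measured against vehicle-treated controls.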

A short description of assay [5]: NCI Yeast Anticancer Drug Screen. Data for the bub3 strain (AID 167). The note with it: S. cerevisiae bub3 mutant strain, stronger effect = higher value. Summed up: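 Compounds were applied to a genetically altered yeast strain carrying a cell-cycle control defect. Growth inhibition was scored against vehicle-treated controls.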
A short description of assay [6]: NCI Yeast Anticancer Drug Screen. Data for the mlh1 rad18 strain (AID 175). The note with it: S. cerevisiae mlh1 rad18 strain growth inhibition, stronger effect = higher value. In outline: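 Growth inhibition of the yeast strain was measured after compound exposure and expressed relative to vehicle-treated controls. The strain carries defined defects in DNA damage repair.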

The mark [7] stands for this setting: at 5.0 µM (retest, dose inferred, filed as 0.5).
The mark [8] stands for this setting: at 50.0 µM (retest, dose inferred, filed as 5.0).

On to `CCCCCCCOC(=O)CSC#N`, for which the growth inhibition in assay [1] (setting [7]) is 61% (inactive); in assay [1] (setting [8]), 99% (active); in assay [1] (at 50.0 µM) it was 99.2% (active); in assay [2] (setting [7]), 52% (inactive); in assay [2] (setting [8]), 99% (active); in assay [2] (at 50.0 µM), 99.3% (active). Further, the growth inhibition in assay [3] (setting [7]) was 95% (active); in assay [3] (setting [8]), 99% (active); in assay [3] (at 50.0 µM), 99% (active); in assay [4] (setting [7]), 29% (inactive); in assay [4] (setting [8]), 99% (active); in assay [4] (at 50.0 µM), 98.5% (active). Also, the growth inhibition in assay [5] (setting [7]) is 86% (active); in assay [5] (setting [8]), 99% (active); in assay [5] (at 50.0 µM), 99.3% (active); in assay [6] (setting [7]) it was 90% (active); in assay [6] (setting [8]), 98% (active); in assay [6] (at 50.0 µM), 99.3% (active).
Take `N#Cc1c(-c2ccc(Cl)cc2)c(-c2ccc(Cl)cc2)nn(CCOC(=O)CN)c1=O`: the growth inhibition was 18% (inactive) in assay [1] (setting [7]); 94% (active) in assay [1] (setting [8]); 40.5% (inactive) in assay [1] (at 50.0 µM); 10% (inactive) in assay [2] (setting [7]); 96% (active) in assay [2] (setting [8]); 57% (inactive) in assay [2] (at 50.0 µM). The growth inhibition in assay [3] (setting [7]) was -27% (inactive); in assay [3] (setting [8]), 89% (active); in assay [3] (at 50.0 µM), 45.6% (inactive); in assay [4] (setting [7]), 6% (inactive); in assay [4] (setting [8]) it was 82% (active); in assay [4] (at 50.0 µM), 18.6% (inactive). For the same compound, the growth inhibition was -16% (inactive) in assay [5] (setting [7]); 86% (active) in assay [5] (setting [8]); 35.1% (inactive) in assay [5] (at 50.0 µM); 22% (inactive) in assay [6] (setting [7]); 97% (active) in assay [6] (setting [8]); 87% (active) in assay [6] (at 50.0 µM).
Take `Nc1cc2c(nc3c4ccccc4c(N)cc3[n+]2-c2cccc3ccccc23)c2ccccc12` (tested in a mixture with another compound): the growth inhibition in assay [1] (setting [7]) was 95% (active); in assay [1] (setting [8]), 92% (active); in assay [1] (at 50.0 µM), 89.4% (active); in assay [2] (setting [7]), 62% (inactive); in assay [2] (setting [8]) it was 92% (active); in assay [2] (at 50.0 µM), 90.2% (active). In addition, the growth inhibition in assay [3] (setting [7]) is 59% (inactive); in assay [3] (setting [8]) it was 94% (active); in assay [3] (at 50.0 µM), 89.2% (active); in assay [4] (setting [7]), 31% (inactive); in assay [4] (setting [8]), 89% (active); in assay [4] (at 50.0 µM) it was 84.5% (active). The growth inhibition in assay [5] (setting [7]) is 61% (inactive); in assay [5] (setting [8]), 91% (active); in assay [5] (at 50.0 µM), 84.8% (active); in assay [6] (setting [7]) it was 79% (active); in assay [6] (setting [8]) it was 91% (active); in assay [6] (at 50.0 µM) it was 89.8% (active).
For the compound `COc1ccccc1N=Nc1c(N)nc(N)[nH]c1=O`, the growth inhibition was 4% (inactive) in assay [1] (setting [7]); 14% (inactive) in assay [1] (setting [8]); 6.4% (inactive) in assay [1] (at 50.0 µM); -10% (inactive) in assay [2] (setting [7]); 16% (inactive) in assay [2] (setting [8]); 1.05% (inactive) in assay [2] (at 50.0 µM). Also, the growth inhibition in assay [3] (setting [7]) was -17% (inactive); in assay [3] (setting [8]), 14% (inactive); in assay [3] (at 50.0 µM), -2.05% (inactive); in assay [4] (setting [7]), 0% (inactive); in assay [4] (setting [8]), -7% (inactive); in assay [4] (at 50.0 µM), 11.6% (inactive). Further, the growth inhibition in assay [5] (setting [7]) was -2% (inactive); in assay [5] (setting [8]) it was -2% (inactive); in assay [5] (at 50.0 µM), 52.5% (inactive); in assay [6] (setting [7]), 15% (inactive); in assay [6] (setting [8]), 20% (inactive); in assay [6] (at 50.0 µM), 9.8% (inactive).
In the case of `c1ccc(-c2cc(N3CCCCC3)c(-c3ccccc3)o2)cc1`, the growth inhibition in assay [1] (setting [7]) was -1% (inactive); in assay [1] (setting [8]), 11% (inactive); in assay [1] (at 50.0 µM), 21.4% (inactive); in assay [2] (setting [7]), 9% (inactive); in assay [2] (setting [8]), 14% (inactive); in assay [2] (at 50.0 µM), 1.1% (inactive). The growth inhibition in assay [3] (setting [7]) is 8% (inactive); in assay [3] (setting [8]) it was 28% (inactive); in assay [3] (at 50.0 µM), 44.4% (inactive); in assay [4] (setting [7]), 1% (inactive); in assay [4] (setting [8]) it was 0% (inactive); in assay [4] (at 50.0 µM), -5.7% (inactive). For the same compound, the growth inhibition in assay [5] (setting [7]) is 7% (inactive); in assay [5] (setting [8]), 12% (inactive); in assay [5] (at 50.0 µM), 85.4% (active); in assay [6] (setting [7]), 15% (inactive); in assay [6] (setting [8]), 43% (inactive); in assay [6] (at 50.0 µM) it was 25.1% (inactive).
